Experimental data as given in PubChem BioAssay (NCI).
About 83,000 compounds went through this panel and 20% of them were active in at least one assay; those are over-represented in the sample as a whole.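 Values shown are percent growth following 48 h exposure of cells in 96-well plates to a single concentration of compound; below 10 was considered active.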 Values without a mark were called inactive. Activity calls are given as the source filed them.

These compounds were tested on SW-620 colon (assay: NCI-60 one-dose screen, 48 h (100 = growth as untreated, 0 = no growth, -100 = all killed)). Details: 10 µM unless noted.

Row | SMILES | growth
1 | Cc1[nH]c(-c2nc3ccccc3[nH]2)c(C)c1C(=O)N1CCOCC1 | 96.3%
2 | CN(C)CCCCNc1ccc(NCCCCN(C)C)c2c1C(=O)c1c(O)ccc(O)c1C2=O | -72.6% (active)
3 | COc1cc(C(=O)Nc2cc(O)c(CC=C(C)C)c(O)c2)cc2c1O[C@]1(C)CC[C@@H](O)C(C)(C)[C@H]1C2 | 7.03% (active)
4 | CCN(CC)CCNc1ccc(C)c2sc3cc(C)ccc3c(=O)c12 | 43.6%
5 | O=[N+]([O-])c1ccc(-c2cc3c(Nc4ccc(Cl)c(C(F)(F)F)c4)ncnc3s2)cc1 | 16.8%
6 | Nc1nc(Nc2ccc(Cl)cc2)nn1S(=O)(=O)c1ccc(-c2ccc(F)cc2)cc1 | 95.5%
7 | Cn1ccc(Cc2cnc(N)s2)n1 | 98.9%
8 | CCCCN1CCN(c2ccc3nc(-c4ccc5nc(-c6cc(OC)c(OC)c(OC)c6)[nH]c5c4)[nH]c3c2)CC1 | 60.3%
9 | CCCCNC(=O)c1cc(NCc2cc(O)ccc2O)ccc1O | 110%
10 | C=CCN1C(=O)[C@]2(SC1=S)[C@H](c1cccc(Cl)c1)CN(C)[C@]21C(=O)NC2C=CC(Cl)=C[C@H]21 (stereo partly drawn) | 30.8%
11 | CC(C)(C)c1ccc(C(=O)Nc2sc3c(c2C(N)=O)CCC(=O)C3)cc1 | -36.7% (active)
12 | CCOC(=O)c1cnn2c(-c3ccc(Cl)cc3)nc(NCc3ccccc3)nc12 | 4.94% (active)
13 | CN(C)CN1CCN(c2ccc3nc(-c4ccc5nc(-c6ccc(C(F)(F)F)cc6)[nH]c5c4)[nH]c3c2)CC1 | 27%
14 | CCc1c(C(=O)N[C@@H]2c3cc(Cl)ccc3CC[C@@H]2O)[nH]c(C)c1C(C)=O | 90.1%
15 | c1ccc(-c2oc3ccccc3c2-c2ccccc2)cc1 | 105%
16 | O=C(c1ccccc1)c1ccc(Cl)c([N+](=O)[O-])c1 | 16.8%
17 | N=C(N)c1ccc(-c2ccc(-c3ccc(Cl)c(Cl)c3)o2)nc1 | -69.8% (active)
18 | CCOC(=O)c1ccc(NC(=O)CCCN(CC)CC)cc1 | 110%
19 | C=C1C(=O)O[C@H]2[C@H]1CC/C(COC(=O)/C=C\C(=O)NCc1ccc(Cn3c(=O)sn(-c4ccc(C#N)cc4)c3=O)cc1)=C\CC[C@@]1(C)O[C@@H]21 | -64% (active)
20 | C[C@@H]1CC[C@@H]2[C@@H]1[C@H](OC(=O)/C=C/c1ccccc1)[C@]1(CCCOCCOCCOCCOC(=O)CCCC[C@@H]3SC[C@@H]4NC(=O)N[C@@H]43)C[C@@H](OC(=O)CO)[C@@]2(C)O1 | 102%
21 | CC(C)c1ccc(NC(=O)Cc2ccc(Nc3ncnc4cc(-c5cnn(CCN(C)C)c5)ccc34)cc2)cc1 | -82.6% [30 µM] (active)
22 | CN(C)c1ccc(-c2cc(-c3ccc(Nc4nc(Nc5ccccc5)nc(Nc5ccc(Cl)cc5)n4)cc3)nc(N)n2)cc1 | 67.9%
23 | O=C1Nc2ccccc2/C1=N/N=C/c1c[nH]c2ccccc12 | 71.5%
24 | CC(=O)Nc1nccs1 | 92.5%
25 | CCCCC1COc2cccc3c(SCC(=O)N(C)c4cccc(Cl)c4)cc[n+]1c23 (stereo not drawn) | 110%
26 | Cl.Fc1c[c-]c(-c2ccccn2)c(F)c1.[Pt].c1ccc(P(c2ccccc2)C([PH+](c2ccccc2)c2ccccc2)[PH+](c2ccccc2)c2ccccc2)cc1 | 14.7%
27 | COc1cc2nc(Nc3ccc(F)cc3)nc(N)c2cc1OC | 103%
28 | N#Cc1c(N)n2c(nc1=Nc1ccc([N+](=O)[O-])cc1)sc1cc(Cl)ccc12 | 96.4%
